Results taken from the supplement of paper PMC10849652.
About 7,900 targets were measured; listed, in parts, are those with a hit and a random draw of the rest. About 0.6% of all pairs of compound and target were hits. Values without a mark were called inactive.

Assays:
Assay in all cases: log2 fold change, soluble protein after heating vs DMSO (PISA); higher = thermal stabilisation; K562 cells, 10 uM, 30 min; active = over 0.2 and 3.5 SD of the protein, either way, in both replicates (recomputed)
[1] = compound: CC1=C(C=C(C=C1)NC(=O)C2=CC(=CC=C2)C(C)(C)C#N)NC3=CC4=C(C=C3)N=CN(C4=O)C
How it was run: (§1)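 For each measurement, 10 μM compound was applied for 30 min to K562 cells at 2×10^6 cells/mL. Aliquots were heated for 3 min across 48°C-58°C, pooled, and extracted in PBS with 0.5% NP-40 at 4°C; the supernatant after 21,000xg for 90 min was soluble protein. This was quantified by TMTpro 16plex LC-MS/MS with channel sums equalised, and thermal stability was reported relative to control samples from duplicates, on a log2 fold-change scale.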

[2] = compound: CC1=C(C=C(C=C1)NC(=O)C2=CC(=CC=C2)N(C)C)NC(=O)C3=CC=C(C=C3)O
How it was run: as §1

[3] = compound: CC1=CC=C(C=C1)SC2=C3C=C(SC3=CN=C2)C(=O)N
How it was run: as §1

[4] = compound: CC1=NC(=CC=C1)C2=C(N=C(N2)C(C)(C)C)C3=CC4=NC=CN=C4C=C3
How it was run: as §1

Nexturastat A = compound: CCCCN(Cc1ccc(C(=O)NO)cc1)C(=O)Nc1ccccc1 [Nexturastat A]
How it was run: as §1

vemurafenib = compound: CCCS(=O)(=O)Nc1ccc(F)c(C(=O)c2c[nH]c3ncc(-c4ccc(Cl)cc4)cc23)c1F [vemurafenib]
How it was run: as §1

[5] = compound: CCCS(=O)(=O)Nc1ccc(F)c(C(=O)c2c[nH]c3ncc(Cl)cc23)c1F
How it was run: as §1

[6] = compound: CCCc1cc(C)[nH]c(=O)c1CNC(=O)c1cc(-c2ccnc(N3CCN(C)CC3)c2)cc2c1cnn2C(C)C
How it was run: as §1

givinostat = compound: CCN(CC)Cc1ccc2cc(COC(=O)Nc3ccc(C(=O)NO)cc3)ccc2c1 [givinostat]
How it was run: as §1

barasertib = compound: CCN(CCCOc1ccc2c(Nc3cc(CC(=O)Nc4cccc(F)c4)[nH]n3)ncnc2c1)CCOP(=O)(O)O [barasertib]
How it was run: as §1

[7] = compound: CC[C@@H]1C(=O)N(C)c2cnc(Nc3ccc(C(=O)NC4CCN(C)CC4)cc3OC)nc2N1C1CCCC1
How it was run: as §1

volasertib = compound: CC[C@@H]1C(=O)N(C)c2cnc(Nc3ccc(C(=O)N[C@H]4CC[C@H](N5CCN(CC6CC6)CC5)CC4)cc3OC)nc2N1C(C)C [volasertib]
How it was run: as §1

[8] = compound: CC[C@H](C)N1C=C(C2=C(C=C(C=C21)C3=CN=C(C=C3)N4CCNCC4)C(=O)NCC5=C(C=C(NC5=O)C)C)C
How it was run: as §1

epoxomicin = compound: CC[C@H](C)[C@@H](C(=O)N[C@@H]([C@@H](C)O)C(=O)N[C@@H](CC(C)C)C(=O)[C@]1(CO1)C)NC(=O)[C@H]([C@@H](C)CC)N(C)C(=O)C [epoxomicin]
How it was run: as §1

[9] = compound: CCn1c(C(=O)N(C2CC2)C2CC2)cc2c3c(ncn3C)c(Nc3cc(C)n(C)n3)nc21
How it was run: as §1

[10] = compound: CCn1cc(-c2ccnc3[nH]c(-c4cccc(CN(C)C)c4)cc23)c(-c2ccc(NC(=O)N(C)C)cc2)n1
How it was run: as §1

[11] = compound: CN(C)CC(=O)Nc1ccc2[nH]c(=O)c3ccccc3c2c1
How it was run: as §1

rosiglitazone = compound: CN(CCOC1=CC=C(C=C1)C[C@H]2C(=O)NC(=O)S2)C3=CC=CC=N3 (racemic) [rosiglitazone]
How it was run: as §1

[12] = compound: CN1C2=C(C3=C1C(=O)N(N=C3)CC4=CC(=CC=C4)N)SC(=C2)S(=O)C
How it was run: as §1

[13] = compound: CN1CCC(CNc2ccc3ncc(-c4cccc(OC(F)(F)F)c4)n3n2)CC1
How it was run: as §1

Chain of UniProt Q5JTZ9 (Q5JTZ9 whole entry, looked up): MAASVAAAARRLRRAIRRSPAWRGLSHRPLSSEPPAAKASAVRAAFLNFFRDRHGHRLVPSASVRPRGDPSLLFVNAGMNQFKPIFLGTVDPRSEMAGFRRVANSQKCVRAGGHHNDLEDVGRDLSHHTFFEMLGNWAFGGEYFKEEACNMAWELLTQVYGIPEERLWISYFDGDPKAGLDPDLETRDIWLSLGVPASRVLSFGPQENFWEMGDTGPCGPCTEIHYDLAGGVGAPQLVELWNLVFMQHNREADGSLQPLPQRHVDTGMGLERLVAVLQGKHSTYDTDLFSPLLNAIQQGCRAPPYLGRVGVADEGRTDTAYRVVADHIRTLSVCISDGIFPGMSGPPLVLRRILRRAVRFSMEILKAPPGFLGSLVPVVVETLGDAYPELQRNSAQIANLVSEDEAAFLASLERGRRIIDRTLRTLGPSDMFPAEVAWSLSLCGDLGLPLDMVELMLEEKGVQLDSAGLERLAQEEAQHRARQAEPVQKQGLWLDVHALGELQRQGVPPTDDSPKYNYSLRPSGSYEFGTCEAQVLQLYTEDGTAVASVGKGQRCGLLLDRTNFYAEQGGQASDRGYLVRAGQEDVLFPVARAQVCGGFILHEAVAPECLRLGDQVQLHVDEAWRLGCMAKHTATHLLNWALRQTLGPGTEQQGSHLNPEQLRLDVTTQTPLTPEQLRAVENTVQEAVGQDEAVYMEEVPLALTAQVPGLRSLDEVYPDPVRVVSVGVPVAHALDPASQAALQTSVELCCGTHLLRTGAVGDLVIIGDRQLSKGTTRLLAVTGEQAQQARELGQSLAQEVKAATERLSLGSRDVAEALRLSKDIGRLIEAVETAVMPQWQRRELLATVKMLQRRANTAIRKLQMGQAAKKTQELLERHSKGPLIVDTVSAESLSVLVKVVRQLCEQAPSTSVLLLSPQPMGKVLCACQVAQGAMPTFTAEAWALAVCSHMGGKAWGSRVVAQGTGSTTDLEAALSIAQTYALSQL
Chain of UniProt O14965 (O14965 whole entry, looked up): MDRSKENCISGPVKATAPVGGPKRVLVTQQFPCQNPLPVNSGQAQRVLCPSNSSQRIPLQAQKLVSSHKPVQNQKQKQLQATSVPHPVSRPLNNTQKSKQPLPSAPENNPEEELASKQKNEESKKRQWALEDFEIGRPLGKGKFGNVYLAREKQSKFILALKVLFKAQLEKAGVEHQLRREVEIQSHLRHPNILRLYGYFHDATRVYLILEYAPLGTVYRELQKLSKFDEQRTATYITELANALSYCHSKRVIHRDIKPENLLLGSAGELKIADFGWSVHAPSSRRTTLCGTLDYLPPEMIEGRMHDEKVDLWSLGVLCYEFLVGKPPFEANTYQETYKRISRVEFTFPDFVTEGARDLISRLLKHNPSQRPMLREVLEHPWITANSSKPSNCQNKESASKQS
Chain of UniProt O95870 (O95870 whole entry, looked up): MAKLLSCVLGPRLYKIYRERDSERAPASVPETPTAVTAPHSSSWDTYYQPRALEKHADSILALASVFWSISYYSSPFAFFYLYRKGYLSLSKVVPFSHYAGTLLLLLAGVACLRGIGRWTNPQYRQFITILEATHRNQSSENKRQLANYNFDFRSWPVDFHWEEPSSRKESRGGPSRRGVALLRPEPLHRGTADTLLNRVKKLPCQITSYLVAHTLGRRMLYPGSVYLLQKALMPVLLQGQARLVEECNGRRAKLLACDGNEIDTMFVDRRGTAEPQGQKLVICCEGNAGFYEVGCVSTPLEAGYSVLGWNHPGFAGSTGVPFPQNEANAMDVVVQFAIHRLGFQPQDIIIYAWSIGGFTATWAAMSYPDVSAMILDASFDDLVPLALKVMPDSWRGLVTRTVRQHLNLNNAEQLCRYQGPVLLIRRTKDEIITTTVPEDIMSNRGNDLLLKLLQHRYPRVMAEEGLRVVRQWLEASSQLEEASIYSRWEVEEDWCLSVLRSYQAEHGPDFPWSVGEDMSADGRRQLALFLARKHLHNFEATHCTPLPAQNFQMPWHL
Chain of UniProt Q86UU0 (Q86UU0 whole entry, looked up): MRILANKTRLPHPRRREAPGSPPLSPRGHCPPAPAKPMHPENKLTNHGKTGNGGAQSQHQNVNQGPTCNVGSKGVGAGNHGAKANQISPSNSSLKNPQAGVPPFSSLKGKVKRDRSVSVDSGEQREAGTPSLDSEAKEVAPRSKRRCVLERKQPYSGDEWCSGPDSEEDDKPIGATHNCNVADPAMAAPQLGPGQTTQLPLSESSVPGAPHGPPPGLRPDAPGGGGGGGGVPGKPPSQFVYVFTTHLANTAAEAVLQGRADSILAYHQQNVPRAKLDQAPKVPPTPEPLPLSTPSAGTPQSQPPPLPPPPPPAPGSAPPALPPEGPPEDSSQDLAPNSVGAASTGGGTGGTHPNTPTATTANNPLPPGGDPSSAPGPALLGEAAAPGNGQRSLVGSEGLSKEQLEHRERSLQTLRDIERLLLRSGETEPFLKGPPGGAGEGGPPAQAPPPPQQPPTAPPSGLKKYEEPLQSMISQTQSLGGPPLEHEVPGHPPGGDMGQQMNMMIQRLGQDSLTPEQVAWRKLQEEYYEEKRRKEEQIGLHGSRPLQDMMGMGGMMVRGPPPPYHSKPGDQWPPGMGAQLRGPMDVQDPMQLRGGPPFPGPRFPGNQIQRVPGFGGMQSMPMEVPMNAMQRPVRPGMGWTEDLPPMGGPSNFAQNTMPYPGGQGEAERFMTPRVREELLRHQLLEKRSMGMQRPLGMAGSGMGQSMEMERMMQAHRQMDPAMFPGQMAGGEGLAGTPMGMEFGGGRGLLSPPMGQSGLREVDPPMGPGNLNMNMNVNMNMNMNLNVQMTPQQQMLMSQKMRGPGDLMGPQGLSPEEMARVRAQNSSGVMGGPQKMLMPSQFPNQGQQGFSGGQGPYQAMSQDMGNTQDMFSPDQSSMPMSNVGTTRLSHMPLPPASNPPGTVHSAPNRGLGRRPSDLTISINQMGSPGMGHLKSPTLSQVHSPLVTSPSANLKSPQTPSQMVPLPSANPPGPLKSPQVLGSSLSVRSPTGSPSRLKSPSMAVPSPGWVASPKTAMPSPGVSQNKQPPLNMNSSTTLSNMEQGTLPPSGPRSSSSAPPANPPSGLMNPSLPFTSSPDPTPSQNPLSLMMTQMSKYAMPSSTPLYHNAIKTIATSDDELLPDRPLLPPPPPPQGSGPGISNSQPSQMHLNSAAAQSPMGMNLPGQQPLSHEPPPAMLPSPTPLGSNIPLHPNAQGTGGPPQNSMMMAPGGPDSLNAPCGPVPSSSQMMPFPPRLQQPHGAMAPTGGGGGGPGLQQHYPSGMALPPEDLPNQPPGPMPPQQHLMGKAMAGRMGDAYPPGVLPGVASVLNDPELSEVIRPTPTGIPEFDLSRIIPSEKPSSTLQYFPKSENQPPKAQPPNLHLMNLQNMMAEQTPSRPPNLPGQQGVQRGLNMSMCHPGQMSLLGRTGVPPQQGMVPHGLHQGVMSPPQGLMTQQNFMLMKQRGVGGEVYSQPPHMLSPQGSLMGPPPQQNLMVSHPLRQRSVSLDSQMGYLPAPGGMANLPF
Chain of UniProt O00116 (O00116 whole entry, looked up): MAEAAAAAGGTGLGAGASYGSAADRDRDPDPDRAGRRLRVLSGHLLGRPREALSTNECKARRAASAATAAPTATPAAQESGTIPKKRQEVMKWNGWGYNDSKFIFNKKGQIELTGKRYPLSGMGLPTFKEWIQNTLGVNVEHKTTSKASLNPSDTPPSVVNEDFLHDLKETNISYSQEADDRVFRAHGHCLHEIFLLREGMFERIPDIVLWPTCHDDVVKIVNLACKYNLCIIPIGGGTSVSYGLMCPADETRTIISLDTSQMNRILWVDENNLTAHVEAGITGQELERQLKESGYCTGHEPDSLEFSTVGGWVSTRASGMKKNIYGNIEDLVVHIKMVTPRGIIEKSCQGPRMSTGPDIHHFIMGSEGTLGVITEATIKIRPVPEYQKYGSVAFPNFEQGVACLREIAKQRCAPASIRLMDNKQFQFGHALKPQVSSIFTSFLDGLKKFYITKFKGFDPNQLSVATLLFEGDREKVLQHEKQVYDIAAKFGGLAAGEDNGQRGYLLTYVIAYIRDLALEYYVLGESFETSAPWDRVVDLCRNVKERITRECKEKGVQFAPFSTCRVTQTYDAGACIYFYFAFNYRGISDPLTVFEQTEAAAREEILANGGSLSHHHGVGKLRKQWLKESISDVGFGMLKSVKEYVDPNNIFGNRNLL
Chain of UniProt Q5T9A4 (Q5T9A4 whole entry, looked up): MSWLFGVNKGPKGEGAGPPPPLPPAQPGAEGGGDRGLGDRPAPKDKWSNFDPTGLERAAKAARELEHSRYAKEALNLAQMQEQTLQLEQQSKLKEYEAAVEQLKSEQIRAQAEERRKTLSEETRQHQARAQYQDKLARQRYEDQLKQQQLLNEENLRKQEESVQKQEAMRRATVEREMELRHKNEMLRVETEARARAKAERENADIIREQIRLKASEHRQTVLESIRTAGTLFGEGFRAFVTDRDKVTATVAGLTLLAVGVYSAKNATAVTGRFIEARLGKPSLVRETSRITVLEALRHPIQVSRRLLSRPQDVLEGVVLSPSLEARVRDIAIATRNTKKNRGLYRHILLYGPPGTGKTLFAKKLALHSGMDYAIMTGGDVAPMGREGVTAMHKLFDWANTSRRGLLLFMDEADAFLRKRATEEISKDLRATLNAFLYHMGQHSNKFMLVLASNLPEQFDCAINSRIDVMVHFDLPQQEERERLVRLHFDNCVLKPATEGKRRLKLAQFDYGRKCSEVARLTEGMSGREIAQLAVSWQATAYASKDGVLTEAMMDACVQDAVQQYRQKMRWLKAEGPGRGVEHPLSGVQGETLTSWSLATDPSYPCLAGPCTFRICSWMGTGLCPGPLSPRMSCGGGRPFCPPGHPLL

Target	log2 fold change [1]	log2 fold change [2]	log2 fold change [3]	log2 fold change [4]	log2 fold change (Nexturastat A)	log2 fold change (vemurafenib)	log2 fold change [5]	log2 fold change [6]	log2 fold change (givinostat)	log2 fold change (barasertib)	log2 fold change [7]	log2 fold change (volasertib)	log2 fold change [8]	log2 fold change (epoxomicin)	log2 fold change [9]	log2 fold change [10]	log2 fold change [11]	log2 fold change (rosiglitazone)	log2 fold change [12]	log2 fold change [13]
APOB (UniProt P04114)	-0.039	0.134	0.146	0.032	-0.049	-0.006	0.095	-0.853 (active)	0.074	-0.012	-0.235	-0.104	-0.227	-0.056	0.004	0.048	0.014	0.02	0.116	-0.354
AGRN (UniProt O00468)	-0.089	-0.294	-0.031	0.014	-0.051	-0.025	-0.072	0.024	-0.011	0.011	0.042	-0.001	0.005	0.065	-0.018	0.053	0.016	-0.012	0.062	-0.02
AARS2 (UniProt Q5JTZ9)	-0.003	-0.047	0.017	0.079	-0.015	0.045	0.04	0.049	0.05	0.058	0.001	-0.199	0.023	0.023	-0.015	-0.05	0.031	0.054	-0.062	-0.312 (active)
AURKA (UniProt O14965)	-0.008	-0.041	-0.011	-0.036	0.096	-0.026	0.006	0.01	0.257	0.114	0.017	0.134	-0.022	0.113	0.004	0.733 (active)	0	-0.015	0.029	0.14
ACAP2 (UniProt Q15057)	-0.046	0	-0.038	0.033	0	0.046	0.057	-0.04	0.028	0	-0.034	-0.192	0.066	-0.002	-0.007	-0.015	0.065	0.023	-0.004	0.063
AGPS (UniProt O00116)	0.126	0.012	0.013	-0.001	-0.084	0.02	0.041	-0.043	-0.033	0.06	-0.005	-0.021	0.002	0.031	0.018	-0.102	0.039	0.055	-0.09	-0.212 (active)
ACP2 (UniProt P11117)	-0.014	-0.013	0.029	-0.027	-0.08	0.017	-0.023	-0.038	0	0.016	-0.156	-0.151	-0.068	0.019	0.004	-0.02	-0.029	0.006	0.013	-0.14
ATR (UniProt Q13535)	-0.012	-0.022	0.013	-0.126	0.005	0.035	-0.001	0.015	0.039	0.037	-0.063	-0.197	-0.02	0.048	-0.071	-0.041	0.052	0.049	-0.017	0
AUP1 (UniProt Q9Y679)	0.054	0.021	0.009	-0.005	-0.048	0.121	0.058	-0.056	0.028	0.06	-0.132	-0.253	0.032	0.046	-0.002	-0.028	0.089	0.12	0.014	-0.24 (active)
ATAD3A isoform 2 (UniProt Q9NVI7)	-0.04	0.005	0.007	0.017	0.207	0.033	0.052	0	0.045	0.009	-0.145	-0.202	0.038	0.05	-0.055	0.033	0.018	0.007	0.177	-0.319 (active)
ATAD3B (UniProt Q5T9A4)	-0.07	-0.022	0.003	-0.009	0.236	-0.024	0.042	0.058	0.05	-0.019	-0.076	-0.167	0.093	-0.045	-0.018	0.112	-0.026	0.005	0.167	-0.339 (active)
ACIN1 (UniProt Q9UKV3)	-0.028	0.039	-0.015	-0.013	0.044	0	0.014	0.023	0.105	-0.008	-0.017	-0.056	-0.012	-0.048	-0.057	0.004	-0.034	0.008	-0.021	-0.097
ACSM3 (UniProt Q53FZ2)	-0.069	-0.056	0.019	-0.029	-0.096	0.033	0.036	0.018	0.039	0.103	0.021	-0.092	0.062	0.146	-0.03	-0.02	0.154	0.046	-0.099	-0.145
ABHD16A (UniProt O95870)	0.01	-0.084	-0.051	-0.057	0.118	-0.001	-0.036	0.09	0.037	0.008	0.134	0.079	-0.01	-0.008	-0.092	-0.09	-0.018	-0.003	-0.076	0.283
AKT2 (UniProt P31751)	0.018	0.033	0.006	0.019	0.069	-0.007	0.015	-0.017	0.069	0.079	-0.017	-0.253	0.128	0.079	-0.061	-0.175	-0.026	0.082	-0.038	-0.119
BCL9L (UniProt Q86UU0)	-0.046	-0.012	0.005	-0.033	-0.033	-0.037	-0.014	-0.029	0.043	-0.001	0	0.036	0.044	0.038	0.04	-0.024	-0.003	0.088	-0.023	-0.019
